From article PMC7819943, “Rice protein-binding microarrays: a tool to detect cis-acting elements near promoter regions in rice”
Over roughly 68,000 sequences, “fluorescence intensity (a.u.)” has its median near 9,100; the highest 2% begin near 16,000. The sample holds the highest values, similar sequences and a random draw of the others, so the mix is not that of the screen.

Each sequence was assayed against OsWRKY34 (Oryza sativa, UniProt Q0JBA9 1-250) (assay: protein-binding microarray (RPBM); PBS, 2% BSA, 51.3 ng/ul salmon testes DNA, 50 uM zinc acetate, 200 nM TF, 25 C, 1 h; high values mean tight binding). Details: protein: recombinant; tags: N-terminal polyhistidine and DsRed monomer fusion (pET32a); label: CyDye5-dUTP incorporated in the synthesized complementary strand; 3' TTTTT single-stranded linker to array surface; dsDNA, one strand shown.
OsWRKY34, sequence (Q0JBA9 entry or part of it): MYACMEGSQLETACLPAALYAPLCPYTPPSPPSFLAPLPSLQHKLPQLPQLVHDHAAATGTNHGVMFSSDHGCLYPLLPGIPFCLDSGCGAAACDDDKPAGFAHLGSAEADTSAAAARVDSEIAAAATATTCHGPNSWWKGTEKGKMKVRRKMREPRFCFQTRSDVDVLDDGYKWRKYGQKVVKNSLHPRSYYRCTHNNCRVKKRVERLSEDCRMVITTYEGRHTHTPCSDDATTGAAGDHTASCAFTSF
Outline: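 Transcription factors were each fused at the N-terminus to a polyhistidine tag plus DsRed and expressed in E. coli BL21-CodonPlus before Ni–NTA purification. Binding to a double-stranded custom Agilent array was carried out with 200 nM protein at 25 °C for 1 h in PBS, 2% BSA, salmon testes DNA and 50 µM zinc acetate. The binding signal is per-feature fluorescence intensity, in arbitrary units, on an Axon 4000B scanner.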
With “GGTTGACCGTAGTCAACTCGCCACGTTGACTAGAACCGAGCGGAGTCACCTAGTGCAG” the binding signal was 17900 fluorescence intensity (a.u.). For “GCTTCAAACTCGAGCTTCTACCAGTACCAGCTACCAGGTGCGGAGTCACCTAGTGCAG”, the binding signal was 8190 fluorescence intensity (a.u.). “ATATTTGATGCCGTTGACTTTTTAAAATATATTTGATCATCGGAGTCACCTAGTGCAG” was tested, and the binding signal was 16400 fluorescence intensity (a.u.). For “GCTAGGTCAACTTTGCTCTCAGCTCTCGCTCCCGATGCCACGGAGTCACCTAGTGCAG”, the binding signal was 9760 fluorescence intensity (a.u.). For “GCGGCGGTGGTTAGGGTTTGGGGCTCGTCGGCGTCGGCGACGGAGTCACCTAGTGCAG”, the binding signal was 10900 fluorescence intensity (a.u.). In the case of “CGCCGCCGCATCTCCTCCTTCCTCTCTTGGCAACTGTCGGCGGAGTCACCTAGTGCAG”, the binding signal is reported as 8300 fluorescence intensity (a.u.). For “TCTCGGGCCGAAACGGTCAACGCGTTTACCGGTGGCATAACGGAGTCACCTAGTGCAG”, the binding signal was 17500 fluorescence intensity (a.u.). “GCCTCGCCTCGCCGCCGGCGGCCACCGTCTCCGCCGCCTCCGGAGTCACCTAGTGCAG” was tested, and the binding signal was 8800 fluorescence intensity (a.u.). In the case of “GTCGTCGCCTGCCTCTTCGTCGCCGCTCTCGTCTCCGCTCCGGAGTCACCTAGTGCAG”, the binding signal is reported as 9880 fluorescence intensity (a.u.). For “TTTATACATATGTGTTTATCATACCTCACGTGTCGTATATCGGAGTCACCTAGTGCAG”, the binding signal was 8040 fluorescence intensity (a.u.). With “TCCATTTCCCGCCGCCTCCCCTCTCGCGATCCATATCCATCGGAGTCACCTAGTGCAG” the binding signal was 8050 fluorescence intensity (a.u.). In the case of “CGTTGACTTTTTAGTACGTGTTTGACCATTCGTCTTATTCCGGAGTCACCTAGTGCAG”, the binding signal is reported as 30200 fluorescence intensity (a.u.). In the case of “AGTTTTTGCTTGTAACGTTTCACCACTCGTCTTATTCAAACGGAGTCACCTAGTGCAG”, the binding signal is reported as 8340 fluorescence intensity (a.u.). In the case of “ACGAATGGTCAAACATGTGAGGAAAAGTCAACGGCGTCATCGGAGTCACCTAGTGCAG”, the binding signal is reported as 13400 fluorescence intensity (a.u.). “CCATTAAAGCCAAGCCACTGTCCTTGTCCATCTTTGTCCACGGAGTCACCTAGTGCAG” was tested, and the binding signal was 8190 fluorescence intensity (a.u.). In the case of “AAAAGGCGTTTGCTTGTTTTTGCTGTGGGTTAATTCGCCTCGGAGTCACCTAGTGCAG”, the binding signal is reported as 8090 fluorescence intensity (a.u.). “ATTTGCACCTGTTGAATGGGCATGTCTTGTGTGTGTTTCTCGGAGTCACCTAGTGCAG” was tested, and the binding signal was 8400 fluorescence intensity (a.u.). “ATCCATCACATCACGAAACCACTTCATGTACTCTTAACATCGGAGTCACCTAGTGCAG” was tested, and the binding signal was 8080 fluorescence intensity (a.u.). For “GTTTTGTTGGGTCGGCGGCGGCGGGTGAGAGTGGAGAATGCGGAGTCACCTAGTGCAG”, the binding signal was 12900 fluorescence intensity (a.u.). For “GCGCGGCGCGGCGGGACGGGGTGGGGCGAGGGCAGCAGCGCGGAGTCACCTAGTGCAG”, the binding signal was 8520 fluorescence intensity (a.u.). “GATTTAGAGTTGGAGTCAGTCGGTTTGACCAGCCACATGCCGGAGTCACCTAGTGCAG” was tested, and the binding signal was 8690 fluorescence intensity (a.u.). With “GTTCCAGCTTCATGCATGCACACACACAGTAGCTCGTGCTCGGAGTCACCTAGTGCAG” the binding signal was 29300 fluorescence intensity (a.u.). For “TTACAAGACTTAATTTCAAGGTCCGTCGATTGTCTCTCCACGGAGTCACCTAGTGCAG”, the binding signal was 8830 fluorescence intensity (a.u.). For “TGGATGGTACTCCCTCCTCTAAATGTTTGACGCCGTTGACCGGAGTCACCTAGTGCAG”, the binding signal was 14400 fluorescence intensity (a.u.). For “CGTGTCGGTGTCTCATCTCTCTCTCTCTTCCCATCCGCCGCGGAGTCACCTAGTGCAG”, the binding signal was 8790 fluorescence intensity (a.u.). For “CCAGCTGTGTGTGTGCACGCGGTTTTCCAATCGATTCTTCCGGAGTCACCTAGTGCAG”, the binding signal was 9270 fluorescence intensity (a.u.). With “CTCGCCGCCGGCCTCCTCCACCACCACCGACGACTCCGACCGGAGTCACCTAGTGCAG” the binding signal was 8430 fluorescence intensity (a.u.). For “CGTGTCTTGTGTGTTTCCTGTCTCGCGAGCCTTCCACATACGGAGTCACCTAGTGCAG”, the binding signal was 15000 fluorescence intensity (a.u.). With “CCGCCGTTGACTTTTTGTCTAACGTTTGACCATTCGTCTTCGGAGTCACCTAGTGCAG” the binding signal was 36200 fluorescence intensity (a.u.). With “ATGTTTTTATGCTGCATTCCCCATGTGTGTTTCCTTCTAACGGAGTCACCTAGTGCAG” the binding signal was 19600 fluorescence intensity (a.u.). For “GGGTACAGGGGTGGGGACTTGGGTGTGTTGTGGTGGTTACCGGAGTCACCTAGTGCAG”, the binding signal was 12400 fluorescence intensity (a.u.). For “AATCAGATGGAGAGTTGGTTATATGGGTGTTTGGAGAGTTCGGAGTCACCTAGTGCAG”, the binding signal was 8410 fluorescence intensity (a.u.). For “CTCTCTCTCTCTCTGCAGCTAGGCCATATGCATCTCTCCTCGGAGTCACCTAGTGCAG”, the binding signal was 9070 fluorescence intensity (a.u.). With “CTTGTTGATGTGGGTGTTTCTTGGTCGATCCTTCTTGTTTCGGAGTCACCTAGTGCAG” the binding signal was 8330 fluorescence intensity (a.u.). “CGTGTCGAGCTCTGTCTCCTCGTCTTCATCCGCCGCTTCACGGAGTCACCTAGTGCAG” was tested, and the binding signal was 18100 fluorescence intensity (a.u.). In the case of “TTGACTTTTTAACCAACGTTTGACTATTCGTCTTATTCAACGGAGTCACCTAGTGCAG”, the binding signal is reported as 10100 fluorescence intensity (a.u.). With “AAGGTTGTCTTGTTTGATTAGCTATTTTCTTTGCCTGGTTCGGAGTCACCTAGTGCAG” the binding signal was 11400 fluorescence intensity (a.u.). For “CCACACTTGCCCGCTACCCACTCTGATCTATCTCCACTGTCGGAGTCACCTAGTGCAG”, the binding signal was 9630 fluorescence intensity (a.u.). For “CGATGAGGAGGAGGAGGGGCAACAGTGTTAGGGTGGATTTCGGAGTCACCTAGTGCAG”, the binding signal was 12100 fluorescence intensity (a.u.). With “CACCTCCCCGCCCACCATTCCCACTTTCGCCCACACACACCGGAGTCACCTAGTGCAG” the binding signal was 9570 fluorescence intensity (a.u.). For “TCCTGTGCGCCTCCCTCGAGCGTGTGACTGTGTTTGTGACCGGAGTCACCTAGTGCAG”, the binding signal was 8710 fluorescence intensity (a.u.). “TAATGACTTATCCTGCGGTGAAAAATCTTCATCTTCGTATCGGAGTCACCTAGTGCAG” was tested, and the binding signal was 8160 fluorescence intensity (a.u.). With “TACCACCACTGTTCGTTTCGTTTGTTGGGTTTCGGTCATCCGGAGTCACCTAGTGCAG” the binding signal was 8360 fluorescence intensity (a.u.). In the case of “AATTTATGGAGATCATTTTTTTTCTGTTTCAAAGGAAAAACGGAGTCACCTAGTGCAG”, the binding signal is reported as 19200 fluorescence intensity (a.u.).
